DT40 TDP1 no CPT = qHTS for Inhibitors of human tyrosyl-DNA phosphodiesterase 1 (TDP1): qHTS in cells in absence of CPT; DT40 Tdp1-/- hTDP1 cells, no CPT, ATP luminescence, 48 h; AID 686978, 2013; 15% of 420,000 active; Potency, µM (doses to about 46.2 µM), without a hit: top-dose activity change, negative = growth inhibition, usual class: inhibitors; further: potency means the concentration at half of the fitted maximal effect; nearly all actives have a fitted effect of over 55% in size
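Chicken DT40 Tdp1-/- cells complemented with human TDP1, screened without camptothecin (DMSO vehicle only), 400 cells/well. Compounds pin-transferred, cells incubated at 37 °C for at least 48 hr. Growth read as ATP-dependent luminescence (CellTiter-Glo, 30 min at RT).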
IL1B secr inh = blocks inflammasome-driven IL-1 beta release | activity change, % at 57.5 µM | THP-1 LPS/ATP IL-1B secretion, AlphaLISA, 16 h; hits give low values | 4.7% of 360,000 active; in the data active means activity change below about -50%; inconclusive means mostly about -30% to -49%
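Secreted IL-1B measured by AlphaLISA bead assay after 16 h compound exposure of THP-1 cells; compounds (final up to 57.5 uM) added 1 h before LPS (250 ng/mL) and ATP (1.25 mM) stimulation; lower signal means less secretion.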
TDP1 cell CPT = growth inhibition of DT40 Tdp1-/-;hTDP1 cells with camptothecin (screen for TDP1 inhibitors). Potency, µM (doses to about 46.2 µM), for inactives: at the top dose activity change, negative = growth inhibition, hits mostly inhibitors. chicken DT40 Tdp1-/-;hTDP1 cells + 20 nM CPT, ATP luminescence, 48 h. AID 686979. 12% of 420,000 active; further: potency means the concentration at half of the fitted maximal effect; nearly all actives have a fitted effect of over 55% in size
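Chicken DT40 Tdp1-/- cells complemented with human TDP1, 400 cells/well, exposed to compounds plus 20 nM camptothecin for at least 48 h at 37 C; viability read as ATP content by CellTiter-Glo luminescence.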
RORgamma inh = ROR gamma (mouse) transcription inhibition. AID 2551. Drosophila S2 Gal4-RORgamma UAS-luciferase reporter, 20 h. 5.4% of 310,000 active. Potency, µM (highest dose often 53.6 µM), for inactives: at the highest dose activity change, negative = inhibition, actives largely listed as inhibitors; further: potency means the concentration at half of the fitted maximal effect; nearly all actives have a fitted effect of over 60% in size
Target sequence (P51450 whole entry, looked up, the tested form may be a part): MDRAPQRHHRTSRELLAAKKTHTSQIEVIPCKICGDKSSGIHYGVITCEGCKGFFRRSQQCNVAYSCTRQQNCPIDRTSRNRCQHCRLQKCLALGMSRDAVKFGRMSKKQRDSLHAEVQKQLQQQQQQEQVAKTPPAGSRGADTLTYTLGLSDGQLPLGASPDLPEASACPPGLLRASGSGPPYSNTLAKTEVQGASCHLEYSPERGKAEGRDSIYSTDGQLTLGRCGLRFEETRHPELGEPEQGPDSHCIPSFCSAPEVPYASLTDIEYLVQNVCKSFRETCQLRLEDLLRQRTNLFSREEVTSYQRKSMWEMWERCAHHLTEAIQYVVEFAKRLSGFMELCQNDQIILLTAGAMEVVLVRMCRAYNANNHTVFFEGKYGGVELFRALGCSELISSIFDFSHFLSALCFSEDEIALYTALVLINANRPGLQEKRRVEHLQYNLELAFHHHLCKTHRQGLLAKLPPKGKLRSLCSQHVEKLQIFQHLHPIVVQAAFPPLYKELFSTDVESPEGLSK
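Luciferase reporter read in Schneider cells carrying Gal4-RORγ (mouse) and UAS-Photinus luciferase; cells given compound 1 h before 700 uM copper sulfate induction, then incubated 20 h at ambient temperature.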
VP16 counter = inhibits Gal4-VP16 luciferase reporter, ROR gamma counter-screen; 3.5% of 310,000 active; Drosophila S2 Gal4-VP16 UAS-luciferase, luminescence, 20 h; Potency, µM (titrated, usually from 53.6 µM), for the others: at the highest dose activity, negative = inhibition, most hits filed as inhibitors;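 further: Gal4-VP16 expression switched on by copper sulfate through the metallothionein promoter; potency means the concentration at half of the fitted maximal effect; nearly all actives have a fitted effect of over 50% in size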
LDHA inh = blocks human lactate dehydrogenase A. 0.15% of 480,000 active. activity change, % (values are at about 110 or 230 µM). AID 1347041. purified LDHA, NADH/diaphorase-resazurin fluorescence; hits give low values; in the data active means activity change below about -30%; inconclusive means mostly about -25% to -30%;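 further: plate controls were DMSO wells for no effect and wells without enzyme for full effect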
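LDH5 2 nM; NADH 0.06 mM, pyruvate 0.2 mM; 200 mM Tris pH 7.4, EDTA, Tween-20; 5 min RT. Detection: diaphorase 0.133 mg/mL + resazurin 37 µM, fluorescence ex540/em590 at 0 and 20 min; normalized to enzyme-free and DMSO wells.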
Starred values were filed as active, the others as inactive; ? = inconclusive; · = not tested or not shown; ! = not active in a repeat; [ ] = dose if it differs, or a comment. Most compounds without a hit are left out; they make up all but 18% or so of the library. Unless noted, the call rests on the fitted dose curve; in most records, active means well fitted curve in the direction sought with a large enough effect; inconclusive means small, poorly fitted or top-dose-only effect, or another doubt; inactive means no such curve, though single readings can be large; an effect the other way counts as inactive or inconclusive. Unless noted, on the % scale 0 is the no-effect control and ±100 the full control effect.

SMILES | DT40 TDP1 no CPT | IL1B secr inh | TDP1 cell CPT | RORgamma inh | VP16 counter | LDHA inh
CC1(C)CC(CC(=O)Nc2ccc([N+](=O)[O-])cc2)C(=O)O1 (stereo unspecified) | 1% | -9 | 4% | 11% | -1% | -5
O=C(CCN1C(=O)/C(=C/c2ccccc2)SC1=S)Nc1cccnc1 | ? | -7 | -5% | ? | 1% | -6
O=C(Cn1nnc(-c2ccccc2Cl)n1)Nc1cccc(S(=O)(=O)N2CCCC2)c1 | 21µM* | ? | 23µM* | · | · | -7
Cc1ccc2c(CN(C)CCOc3ccccc3C)cc(=O)oc2c1 | · | · | · | · | · | -1
COc1ccc(CNC(=O)CN(C)S(=O)(=O)c2ccc3c(c2)c(=O)n(C)c(=O)n3C)cc1 | 16µM*! | 28 | ? | -3% | 7% | 0
CC(=O)Nc1ccc(NC(=O)c2oc3cc(C)c(C)cc3c2C)cc1 | -16% | -50* | -10% | ? | -23% | -5
COc1ccc(-n2nnnc2C(C2CC2)N2CCN(C/C=C/c3ccccc3)CC2)cc1 (stereo unspecified) | ? | -9 | ? | · | · | -3
CCOc1ccc(CN(C)Cc2cc(=O)oc3c(C)c(C)ccc23)cc1OC | 8.2µM* | 27 | 10µM* | · | · | 0
CCC1CCCCN1C(=O)c1ccc2c(c1)N(Cc1cccc(Cl)c1)C(=O)c1ccccc1S2(=O)=O (stereo unspecified) | 16µM* | · | 18µM* | · | · | -1
c1cc2c(c(CC3CO3)c1CC1CO1)OCCOCCOCCOCCO2 (stereo unspecified) | 2.3µM* | 6 | 2.1µM* | · | · | -4
S=C(Nc1ccc(Cl)c(Cl)c1)NN1CCOCC1 | -10% | 2 | -1% | 7.9µM* | 10µM* | -2
O=Cc1ccc(-c2ccccc2Br)o1 | · | · | · | · | · | 9
Cc1ccccc1NC(=O)c1nc[nH]c1C(=O)NCc1ccccc1 | ? | -1 | ? | 2.8µM* | 5µM* | -4
Cc1cc(S(=O)(=O)c2cc3cc(F)ccc3oc2=O)ccc1F | · | · | · | · | · | 7
Cc1ccc(N2CCN(c3ccc(C)cc3)C2c2cccnc2)cc1 | ? | -86* | 23µM* | 6% | 13% | 1
O=C(NCc1cnn(-c2ccccc2)c1)C1CCN(S(=O)(=O)c2cccc(C(F)(F)F)c2)CC1 | · | · | · | · | · | 10
CC[n+]1c(NCc2cc(Br)cc(Br)c2[O-])[nH]c2ccccc21 | · | · | · | · | · | 8
CCc1ccc(/C=N/NC(=O)c2c[nH]c3ccccc23)s1 | -20% | ? | 21µM* | 11µM* | -27% | -4
O=C1NC[C@@H](Cc2cccc3ccccc23)N(CCc2cccc(F)c2)C1=O | ? | 9 | ? | · | · | 5
Cc1cc(NC(=O)CSc2nc(C3CCCCC3)nc3ccccc23)no1 | ? | -29 | ? | 9% | 18%[0.365 µM] | -8
Cc1cc(C(=O)N2CCCC(N3CCN(c4ccccc4C)CC3)C2)nc(C)n1 (stereo unspecified) | 5% | 10 | -4% | 10% | -8% | -5
S=C1NCN(Cc2cccnc2)CN1Cc1ccccc1 | ? | 29 | -25% | ? | 4% | -2
COc1ccc(-c2nc3ccccc3c(C)c2CC(=O)O)cc1OC | · | · | · | · | · | 0
c1ccc(-c2ccccc2OCCCCN2CCCCC2)cc1 | 16µM* | -63* | ? | -43% | -18% | -19
C=CCn1c(C)cc(/C([O-])=C(/C(=S)Nc2ccc(OC(F)F)cc2)[n+]2ccc(N(C)C)cc2)c1C | 18µM* | -11 | 26µM* | 0% | -6% | 8
O=C(Nc1cccc(-c2cscn2)c1)C1CCN(Cc2ccc(CO)o2)CC1 | ? | 0 | -10% | 0% | -4% | -2
CC(=O)c1c(N2CCN(Cc3ccccc3)CC2)nc(=S)n(-c2ccccc2)c1C | 23µM* | -19 | ? | 0% | 4% | -13
CCOc1ccccc1NC(=O)Cn1nc(N2CCN(c3ccccc3)CC2)ccc1=O | 18µM* | · | ? | · | · | 7

Source: PubChem BioAssay (National Center for Advancing Translational Sciences (NCATS))
